{
  "source": "the supplement of paper PMC6555819",
  "data": [
    {"tested_on": "VDR:RXRa (NR concentration 270 nM, RXRa partner concentration 90 nM)", "assay": "PBM binding z-score (relative to random genomic background probes); higher = stronger binding; sequences stand for … in GC…GCGATTGACAGCGTAGAATGAAGG", "protocol": "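Protein-binding microarray (Agilent 4x180K custom design, double-stranded 60-nt probes: 5' GC cap, 34-nt variable region, 24-nt constant primer region; full probe sequence given). Purified or IVT nuclear receptor:RXRα heterodimers (3:1 NR:RXRα, mostly 270:90 nM) or homodimers were incubated for 1 h in PBS with 2% milk and no ligand, then detected with Alexa488 antibodies. Fluorescence from o1-orientation probes (~5 replicates averaged) was converted to z-scores against 500 random hg19 background probes. Variable regions are seed direct-repeat (DR0–DR5) sites, all their single-nucleotide variants and half-site ablations.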", "values": [
      {"sequence": "TCGAGTAGGGTAGTCGGGGCATTCAGCCAACATA", "PBM binding z-score": 0.167},
      {"sequence": "ATATGAAGGTTAGCTGGGGTCATTCAGACTAGGC", "PBM binding z-score": 6.61},
      {"sequence": "CCTACTGGCCCATTCAGAGGTCATTGATCATATG", "PBM binding z-score": 3.58},
      {"sequence": "ATCGAAAGGTCGAAGGTGAGAATACCCACCCGAA", "PBM binding z-score": 2.7},
      {"sequence": "GCTGCTAGGTCACGTTGGTCAGCTAACGGGTACG", "PBM binding z-score": 2.29},
      {"sequence": "ATCGAAAGGTCGTGAGGTGAGTAAACAGAAAGGC", "PBM binding z-score": 3.3},
      {"sequence": "CAAACTAGGTCAAGAGGTGAAAGTCCGCTTCCCG", "PBM binding z-score": 2.93},
      {"sequence": "CTACCAAGGTGAAGAAGGTCGTTGATTACTATTC", "PBM binding z-score": 4.25},
      {"sequence": "CTCGAAAGGTCGGTTGAGGTGAGTATGCGGATAA", "PBM binding z-score": 2.15},
      {"sequence": "TCATATAGATAAAGGTGAAAGTCGAACGATATGA", "PBM binding z-score": 0.945},
      {"sequence": "GCTGCTAGGTCAGGTCGGTCAGCTAACGGGTACG", "PBM binding z-score": 1.09},
      {"sequence": "TCATACAGGTAAAGGTGAAAGTCGAACGATATGA", "PBM binding z-score": 1.13},
      {"sequence": "TAGCCTAGGTCATGCGGGCCAGTGTAGTGTCGGC", "PBM binding z-score": 2.74},
      {"sequence": "TCATATAGGTAAAAGCTAGGTGAAAGTCCGATCT", "PBM binding z-score": 0.608},
      {"sequence": "CCTCGGAGGACAACAGGAGTTCAGAGCTGCCAGA", "PBM binding z-score": 1.14},
      {"sequence": "GCGACTGGGGCATCAGAAGGTTACCATAACTTAA", "PBM binding z-score": 0.169},
      {"sequence": "AGAATGAGGTTACCAAAGATCATGGAAACGCTTG", "PBM binding z-score": 1.79},
      {"sequence": "CCTCGGAGGACAACAGGAGCTCAGAGCTGCCAGA", "PBM binding z-score": -0.533},
      {"sequence": "CGAACGAGGGCATGAGTTGATTGCAAATGCCGAT", "PBM binding z-score": 1.66},
      {"sequence": "CTCGAAAGGTCGTGCTCAGCTGAGTATACCAAAC", "PBM binding z-score": 3.17},
      {"sequence": "CCTTACGGGTCACTCACAGGTTATAGCATTTGGA", "PBM binding z-score": 3.6},
      {"sequence": "CCTACTGGGCCATCAGGTCATTTATATCAACGTT", "PBM binding z-score": 1.65},
      {"sequence": "TCATATAGGTAAAGGAGAAAGTCGAACGATATGA", "PBM binding z-score": 0.392},
      {"sequence": "TCTTGTAGATCAAGCAGGTCAAGAAAGCCTGAGT", "PBM binding z-score": 2.28},
      {"sequence": "TTACCAAGGTGAGCTGAGGTCGTTGAGCCAACTC", "PBM binding z-score": 4.29},
      {"sequence": "TATACAGGGTAAAAGGCCAGAGTACGAATGTCGA", "PBM binding z-score": 0.433},
      {"sequence": "ATCCAAAGGTCGTGAGGTGAGTATACAGAAAGGC", "PBM binding z-score": 3.91},
      {"sequence": "CGAACTAGGTCAAAACAGGACAGTGAAGGATGAT", "PBM binding z-score": 1.99},
      {"sequence": "GCTCGGAGGACAAGGTTAGAGCTTTGTCCGTAGA", "PBM binding z-score": -0.341},
      {"sequence": "CTCAAAAGGTCGGTTGAGGTGAGTATACGGATAA", "PBM binding z-score": 2.54},
      {"sequence": "CCTAGCAGGCCAGGGCCACTCAAGCATTTCGCTT", "PBM binding z-score": -1.03},
      {"sequence": "TCTTGTAGATCAAGCAGGTTAAGAATGCCTGAGT", "PBM binding z-score": 0.48},
      {"sequence": "GCTCGGAGGACAAGGTCAGAGCGTTGTCCGTAGA", "PBM binding z-score": 1.67},
      {"sequence": "GCTGCTAGATCAACTGATGGTCAGCTAAAGCTCG", "PBM binding z-score": -0.766},
      {"sequence": "CCGAATGGGGCAAGGTTACCATAACGCACAGCCA", "PBM binding z-score": 0.34},
      {"sequence": "CCTAGCAGGCCAATATGGGTCACTCAAGGCTTGA", "PBM binding z-score": 0.862},
      {"sequence": "GCGACTGGGGCATCGGCAGGTTACCATAACTTAA", "PBM binding z-score": -0.199},
      {"sequence": "CCTACTGGGCCAAGGTGATTGATCAGTCAAAGCA", "PBM binding z-score": -0.746},
      {"sequence": "GCGACTGGGGCAAAGCGGGTTACCATAAGGTTGG", "PBM binding z-score": 0.145},
      {"sequence": "GGAACGAGGGCAAGTTGATAACAGAGTTTGATGG", "PBM binding z-score": 0.906}
    ]}
  ]
}
